Screens deposited in PubChem BioAssay by Broad Institute.
Compounds with a hit are over-represented: about 3.3% of the library has one in this group of screens.
CASP6 VEID inh: caspase-6 (human) enzyme inhibition; inhibition, % at 12.5 µM; hit rate 0.53% among 350,000; purified caspase-6, Z-VEID-R110 cleavage fluorescence; P55212;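 active means mean inhibition across replicates at least about 35%, with every replicate also reaching that limit, limit read from the data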
GSIS activator: GLuc luminescence reporter in INS-1E cells, primary screen for activators of glucose-dependent secretion of insulin; hit rate 0.61% among 370,000; AID 743287; INS-1E GLuc reporter insulin secretion, 2-3 h; activation, % at 16.6 µM;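 active means lowest replicate activation of at least 40%, so every replicate reaches that level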
FGF22 binding-1: FGF22 (human) thermal shift binding; activity (Tm shift, normalised), % at 9.99 µM; hit rate 1.5% among 340,000; AID 651658; recombinant FGF22 thermal shift, SYPRO orange fluorescence; percent of sucrose octasulfate shift, DMSO zero; Q9HCT0;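 active means mean Tm shift, scaled 0 neutral to 100 positive control, at about 1.3% or above, every replicate too, limit read from the data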
SIRT5 inh: blocks human SIRT5 desuccinylation of peptide; Q9NXA8; Purified SirT5, succinyl-peptide AMC, trypsin-coupled fluorescence; inhibition, % at 15 µM; hit rate 1.1% among 330,000; AID 652115; in the data active means inhibition above about 15%
ERAP1 HTS inh: ERAP1 (human) enzyme inhibition | recombinant ERAP1, Leu-AMC fluorescence, 60 min | Q9NZ08 | AID 652197 | hit rate 0.15% among 340,000 | inhibition, % at 10.7 µM;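 active means mean replicate inhibition of at least 30%, or all replicates individually reaching that 30% level; inactive means mean below 30% and not every replicate reaching it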
Target sequence (Q9NZ08 whole entry, looked up): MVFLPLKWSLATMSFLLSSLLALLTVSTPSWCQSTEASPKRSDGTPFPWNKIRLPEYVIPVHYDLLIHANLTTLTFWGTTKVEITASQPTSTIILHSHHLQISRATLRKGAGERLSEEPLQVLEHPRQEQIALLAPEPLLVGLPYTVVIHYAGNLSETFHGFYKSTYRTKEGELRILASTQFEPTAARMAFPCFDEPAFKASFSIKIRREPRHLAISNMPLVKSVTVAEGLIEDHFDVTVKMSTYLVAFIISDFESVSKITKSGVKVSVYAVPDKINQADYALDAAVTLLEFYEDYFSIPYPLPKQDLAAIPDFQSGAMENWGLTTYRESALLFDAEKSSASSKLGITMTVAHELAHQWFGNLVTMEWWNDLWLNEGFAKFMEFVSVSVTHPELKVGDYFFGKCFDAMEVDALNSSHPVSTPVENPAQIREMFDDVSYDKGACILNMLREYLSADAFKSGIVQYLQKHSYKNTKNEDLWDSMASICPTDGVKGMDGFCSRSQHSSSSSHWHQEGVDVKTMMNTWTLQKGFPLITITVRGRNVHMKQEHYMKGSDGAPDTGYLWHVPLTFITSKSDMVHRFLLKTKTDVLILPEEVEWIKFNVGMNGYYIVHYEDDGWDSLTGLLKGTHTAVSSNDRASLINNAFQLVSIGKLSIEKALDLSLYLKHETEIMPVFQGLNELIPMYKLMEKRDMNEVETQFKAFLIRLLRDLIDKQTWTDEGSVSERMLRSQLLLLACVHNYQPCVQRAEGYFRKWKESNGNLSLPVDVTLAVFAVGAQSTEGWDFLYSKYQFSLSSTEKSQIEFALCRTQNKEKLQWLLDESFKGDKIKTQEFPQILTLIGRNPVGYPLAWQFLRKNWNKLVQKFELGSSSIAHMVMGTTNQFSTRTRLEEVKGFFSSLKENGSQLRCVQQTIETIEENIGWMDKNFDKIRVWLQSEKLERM
FGF22 binding-2: FGF22 (human) binding in thermal shift; thermal shift activity, °C (ΔTm) at 38 µM; AID 720646; shares compounds with FGF22 binding-1; hit rate 2% among 1,000; recombinant FGF22 thermal shift, SYPRO orange fluorescence;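 active means fitted rise in melting shift crosses a set limit at or below the top valid dose tested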
FGF22 TSA: FGF22 (human) binding by thermal shift; shares compounds with FGF22 binding-1; Thermal shift assay, SYPRO orange, melting temperature shift; Tm shift (activity), % at 38 µM; 50 tested, under 10 active; AID 743017;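 active means compounds whose fitted dose curve of melting temperature shift rises past a set threshold within the tested doses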
SYPRO no-protein: compound-only SYPRO artifact for FGF22 binders; shares compounds with FGF22 binding-1; compound-only SYPRO orange thermal shift counter-screen, no protein; AC50, µM (top dose mostly 38 µM); hit rate 2% among 1,000; AID 743019;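 active means rising signal whose fitted curve reaches the 0.54 level within the top valid dose, showing a melting point, actives reach about 13 µM in these data; inactive means the rest, including activity in the opposite direction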; further: value is where the raw curve crosses a fixed level and not half-maximal
Large screens that a line does not name were inactive (follow-up assays come after a bar, where shown); ! = not confirmed by another sample.

Cc1ccc(-c2ccc([C@H]3[C@H](CO)N4C(=O)CN(C(=O)c5ccc(F)cc5)C[C@@H]34)cc2)cc1	none
CNC[C@H]1Oc2ccc(NC(=O)C3CCCCC3)cc2C(=O)N([C@@H](C)CO)C[C@H]1C	FGF22 binding-1 1.2 | FGF22 binding-2 inactive | SYPRO no-protein inactive
COc1ccccc1NC(=O)N[C@@H]1CC[C@H](CCn2cc(-c3ccccc3OC)nn2)O[C@H]1CO	none
O=S(=O)(O)c1cccc2cccc(Nc3ccccc3)c12	CASP6 VEID inh 56, FGF22 binding-1 1.5, SIRT5 inh 57, ERAP1 HTS inh 43 | FGF22 binding-2 inactive | SYPRO no-protein inactive
COc1ccc(/C(=N\Nc2ccccc2C(=O)O)c2ccccc2)cc1	FGF22 binding-1 1.8 | FGF22 binding-2 inactive | SYPRO no-protein inactive
O=C(Nc1cc(Cl)cc(Cl)c1)N[C@@H]1CC[C@@H](CCNS(=O)(=O)c2cccc(F)c2)O[C@@H]1CO	FGF22 binding-1 2.7! | FGF22 binding-2 inactive | FGF22 TSA inactive | SYPRO no-protein inactive
O=C(CC(=O)c1ccccc1)Nc1cccc([N+](=O)[O-])c1	FGF22 binding-1 1.8 | FGF22 binding-2 inactive | SYPRO no-protein inactive
CCC(=O)N1CC2(CCN(Cc3ccncc3)CC2)c2c(n(C)c3cc(OC)ccc23)[C@@H]1CO	none (no result: CASP6 VEID inh, SIRT5 inh, ERAP1 HTS inh)
CC(=O)Nc1ccc2sc(C)nc2c1	FGF22 binding-1 38 (no result: ERAP1 HTS inh) | FGF22 binding-2 inactive | SYPRO no-protein inactive
COc1ccccc1-c1ccc2c(c1)O[C@H](CN(C)Cc1ccc3c(c1)OCO3)[C@H](C)CN([C@@H](C)CO)S2(=O)=O	SIRT5 inh inconclusive
CO[C@H]1CN(C)C(=O)c2ccc(NC(=O)C3CCC3)cc2OC[C@H](C)N(C)C[C@@H]1C	none (no result: FGF22 binding-1)
COc1cccc(NC(=O)N(C)C[C@@H]2Oc3cc(-c4ccccc4F)ccc3S(=O)(=O)N([C@H](C)CO)C[C@H]2C)c1	none
O=C(Nc1ccc(S(=O)(=O)N2CCCC2)cc1)c1cccs1	FGF22 binding-1 2.1 | FGF22 binding-2 inactive | FGF22 TSA inactive | SYPRO no-protein inactive
CO[C@@H]1CN(C)C(=O)c2cc(NS(=O)(=O)c3cn(C)cn3)ccc2OC[C@@H](C)N(CCC(F)(F)F)C[C@@H]1C	none
Oc1ccc(-c2cnc3ccccc3n2)cc1	FGF22 binding-1 25 | FGF22 binding-2 inactive | SYPRO no-protein inactive
Cc1c(CC(=O)O)c(=O)oc2c(C)c(OCc3ccccc3)ccc12	none
C[C@H](CO)N1C[C@H](C)[C@H](CN(C)C(=O)Nc2ccc3c(c2)OCO3)Oc2c(NC(=O)c3nc4ccccc4s3)cccc2C1=O	none
N#Cc1cccc(NC(=O)c2ccc(S(=O)(=O)N3CCOCC3)cc2)c1	FGF22 binding-1 2.7 (no result: GSIS activator) | FGF22 binding-2 inactive | SYPRO no-protein inactive
Cc1ccc(-c2ccc([C@@H]3[C@@H](CO)N4C(=O)CN(C(=O)c5ccc(F)cc5)C[C@H]34)cc2)cc1	FGF22 binding-1 1.2 | FGF22 binding-2 inactive | SYPRO no-protein inactive
O=C(C(=O)N1CCN(C/C=C/c2ccccc2)CC1)c1ccccc1	FGF22 binding-1 15 (no result: ERAP1 HTS inh) | FGF22 binding-2 inactive | SYPRO no-protein inactive
CC(=O)NC(Cc1c[nH]c2ccccc12)C(=O)NCCc1ccccn1 (centres undefined)	FGF22 binding-1 1.6 | FGF22 binding-2 inactive | SYPRO no-protein inactive
Cc1ccccc1S(=O)(=O)N(C)C[C@H]1OCc2cn(nn2)CCCC(=O)N([C@H](C)CO)C[C@H]1C	none
COc1ccccc1-c1cn(CC[C@H]2CC[C@H](NC(=O)C3CCC3)[C@H](CO)O2)nn1	none
O=C(CCc1c[nH]c2ccccc12)Nc1ccc(Oc2cccnc2)cc1	FGF22 binding-1 1.5 (no result: SIRT5 inh) | FGF22 binding-2 inactive | SYPRO no-protein inactive
